Sampled rows, rich in hits. Any-hit rate of the full collection: about 8.8%.
HT1080-NT tox: kills 2HG-producing HT-1080-NT fibrosarcoma cells; 360,000 tested, 1.6% active; Potency, µM (series often up to 46.1 µM), actives largely listed as cytotoxic; HT-1080-NT fibrosarcoma viability, CellTiter-Glo ATP luminescence, 48 h; AID 686970;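 note: NT is the 2HG producing partner of a matched IDH1 knockdown line; nearly all actives have a fitted effect of over 55% in size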
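A 48-hour cytotoxicity screen used HT-1080-NT cells plated 2 hours before compound delivery. ATP-based CellTiter-Glo luminescence measured viability, normalized to DMSO and no-cell controls.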
KB-3-1 tox: KB-3-1 parental cell cytotoxicity | Potency, µM (titrated, usually from 46.1 µM), usual class: cytotoxic | 400,000 tested, 1.4% active | KB-3-1 viability, CellTiter-Glo ATP luminescence, 72 h; note: nearly all actives have a fitted effect of over 60% in size
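KB-3-1 cells, DMEM (no phenol red) + 10% FBS; compound by pin transfer, 72 h, 37 °C. Readout: CellTiter-Glo luminescence after 10 min. Data normalized, curve-fitted.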
HT1080 IDH1KD tx: toxicity to HT-1080 IDH1 knockdown cells (counter line); HT-1080 IDH1 knockdown viability, ATP luminescence, 48 h; Potency, µM (series often up to 46.1 µM), usual class: cytotoxic; 360,000 tested, 2% active
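Luminescent ATP read-out (CellTiter-Glo, 10 min at room temperature) after 48 h compound exposure at 37 °C gave viability of IDH1-knockdown HT-1080 cells. Activity was normalised to DMSO and cell-free wells, then fitted as concentration-response curves.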
IL1B secr inh: blocks inflammasome-driven IL-1 beta release | activity change, % at 57.5 µM | 360,000 tested, 4.7% active | THP-1 LPS/ATP IL-1B secretion, AlphaLISA, 16 h; hits give low values; in the data active = activity change below about -50%; inconclusive = mostly about -30% to -49%
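Secreted IL-1B measured by AlphaLISA bead assay after 16 h compound exposure of THP-1 cells; compounds (final up to 57.5 uM) added 1 h before LPS (250 ng/mL) and ATP (1.25 mM) stimulation; lower signal means less secretion.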
KB-V1 cytotox: kills drug-selected multidrug resistant KB-V1 cells; 400,000 tested, 3.4% active; AID 1347076; Potency, µM (top dose mostly 46.1 µM), usual class: cytotoxic; KB-V1 MDR cells viability, CellTiter-Glo, 72 h; note: nearly all actives have a fitted effect of over 60% in size
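Compound-treated KB-V1 multidrug-resistant cells, 72 h, 37 degrees C; viability by CellTiter-Glo. Fitted qHTS curves give the values.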
Numbers stand for hits. Unless noted, calls come from the whole dose curve; as a rule, active = well fitted curve in the direction sought with a large enough effect; inconclusive = small, poorly fitted or top-dose-only effect, or another doubt; inactive = no such curve, though single readings can be large; an effect the other way counts as inactive or inconclusive.

Screening COC(=O)c1onc(-c2ccccc2)c1C(=O)OC returned HT1080-NT tox inactive, KB-3-1 tox inactive, HT1080 IDH1KD tx inactive, IL1B secr inh inactive and KB-V1 cytotox inactive.
For Cc1ccc(C)c(Cn2nnc3c(=O)[nH]c(C4CCN(S(=O)(=O)c5ccc(S(=O)(=O)NC6CC6)cc5)CC4)nc32)c1 the results were HT1080-NT tox inconclusive, KB-3-1 tox inconclusive, HT1080 IDH1KD tx inconclusive, IL1B secr inh -54.5 and KB-V1 cytotox inconclusive.
CC1(Cc2ccccc2F)C(=O)Nc2c(Cl)ccc(Cl)c21 (stereo not drawn) was read as HT1080-NT tox inconclusive, KB-3-1 tox inactive, HT1080 IDH1KD tx inactive, IL1B secr inh inactive and KB-V1 cytotox inactive.
Cc1cc(/C=N/n2cnnc2)c(C)n1-c1ccc(Cl)cc1 was read as HT1080-NT tox inactive, KB-3-1 tox inactive, HT1080 IDH1KD tx inactive, IL1B secr inh inactive and KB-V1 cytotox inactive.
For O=[N+]([O-])c1ccc2[nH]cc(S(=O)(=O)N3CCN(c4cccc(Cl)c4)CC3)c2c1 the results were HT1080-NT tox 21µM, KB-3-1 tox inconclusive, HT1080 IDH1KD tx 23µM, IL1B secr inh -96 and KB-V1 cytotox inconclusive.
Screening CCCn1c(NCc2c[nH]c3ccccc23)nc2ccccc21 returned HT1080-NT tox inactive, KB-3-1 tox inactive, HT1080 IDH1KD tx inactive, IL1B secr inh -52.4 and KB-V1 cytotox inactive.
`Cc1ccc(NC(=O)c2cc3c([nH]c2=O)CC(C)(C)CC3=O)cc1` gave KB-3-1 tox inactive and KB-V1 cytotox inactive.
Screening CC1=NN(c2ccccc2)C(=O)C1=Cc1ccccc1 returned HT1080-NT tox inactive, KB-3-1 tox inactive, HT1080 IDH1KD tx inactive, IL1B secr inh inactive and KB-V1 cytotox inconclusive.
`Cn1cc(/C=C/c2cc[n+](C)cc2)c2cc(Cl)ccc21` gave HT1080-NT tox inactive, KB-3-1 tox 0.92µM, HT1080 IDH1KD tx inconclusive, IL1B secr inh -60 and KB-V1 cytotox inactive.
Screening Cc1c(CN2CCC(CO)(Cc3cccc(C(F)(F)F)c3)CC2)c2ccccc2n1C returned HT1080-NT tox inactive, KB-3-1 tox inconclusive, HT1080 IDH1KD tx inconclusive, IL1B secr inh -94 and KB-V1 cytotox inconclusive.
CCOC(=O)[C@]12CCC=C1N(Cc1ccccc1)C(=O)[C@H](CC(=O)NCc1cccs1)C2 was read as HT1080-NT tox inactive, KB-3-1 tox inactive, HT1080 IDH1KD tx inactive, IL1B secr inh inactive and KB-V1 cytotox inactive.
Screening N#C/C(=C\c1ccncc1)c1nc2ccccc2[nH]1 returned HT1080-NT tox inactive, KB-3-1 tox inactive, HT1080 IDH1KD tx inactive, IL1B secr inh -64.4 and KB-V1 cytotox inactive.
CCOC(=O)c1c(-c2ccccc2)nnn1-c1nc(OCC)nc(N2CCCCC2)n1 was read as HT1080-NT tox inconclusive, KB-3-1 tox inconclusive, HT1080 IDH1KD tx inconclusive, IL1B secr inh inactive and KB-V1 cytotox 21µM.
`CCOC(=O)C(C)Oc1cccc2c(=O)n(CC(=O)NCc3ccc(F)cc3)ccc12` (stereo not drawn) gave HT1080-NT tox inconclusive, KB-3-1 tox 1.3µM, HT1080 IDH1KD tx 0.58µM, IL1B secr inh inactive and KB-V1 cytotox 1.3µM.
For Cc1ccc(-n2nc3c(=O)n(C(C)C(=O)NCc4ccc(Cl)cc4)nc(C)c3c2C)cc1 (stereo not drawn) the results were HT1080-NT tox inactive, KB-3-1 tox 8.2µM, HT1080 IDH1KD tx inactive, IL1B secr inh inactive and KB-V1 cytotox inactive.
CN(C)CCN(Cc1ccccc1)C(=O)c1[nH]c(C(F)(F)F)nc1-c1ccccc1 was read as HT1080-NT tox inactive, KB-3-1 tox inactive, HT1080 IDH1KD tx inactive, IL1B secr inh inactive and KB-V1 cytotox inactive.
Screening CC(=O)n1cc([C@@H]2C=C(C(=O)N3CCN(Cc4ccc5c(c4)OCO5)CC3)O[C@H](OCCCCO)C2)c2ccccc21 returned HT1080-NT tox inactive, KB-3-1 tox inactive, HT1080 IDH1KD tx inactive, IL1B secr inh -52 and KB-V1 cytotox inactive.
`Cc1cnc(C)c(Nc2nc(C(N)Cc3ccc(Cl)cc3)cs2)n1` (stereo not drawn) gave HT1080-NT tox 18µM, KB-3-1 tox inconclusive, HT1080 IDH1KD tx 23µM, IL1B secr inh inactive and KB-V1 cytotox 21µM.
O=C(Nc1ccccc1N1CCCCC1)c1ccc(Cl)c([N+](=O)[O-])c1 was read as HT1080-NT tox inconclusive, KB-3-1 tox inactive, HT1080 IDH1KD tx inconclusive and KB-V1 cytotox inactive.
For O=C(C1CCN(S(=O)(=O)c2cccc3nsnc23)CC1)N1CC=C(c2ccccc2)CC1 the results were HT1080-NT tox inactive, KB-3-1 tox inactive, HT1080 IDH1KD tx inactive, IL1B secr inh inactive and KB-V1 cytotox inactive.
`Cc1csc2c(NCCCN3CCOCC3)ncnc12` gave HT1080-NT tox inactive, KB-3-1 tox inactive, HT1080 IDH1KD tx inactive, IL1B secr inh inactive and KB-V1 cytotox inactive.
`CCOC(=O)c1c(NC(=O)Cn2cnc([N+](=O)[O-])n2)sc(C)c1C` gave HT1080-NT tox inactive, KB-3-1 tox inactive, HT1080 IDH1KD tx inactive, IL1B secr inh inactive and KB-V1 cytotox inactive.
`Cc1ccc(C2=NN(S(C)(=O)=O)C(c3cccs3)C2)cc1` (stereo not drawn) gave HT1080-NT tox inactive, KB-3-1 tox inactive, HT1080 IDH1KD tx inactive, IL1B secr inh inactive and KB-V1 cytotox inconclusive.
Cc1ccc(-n2cnc3cc(NCc4cccs4)ccc32)cc1 was read as HT1080-NT tox inactive, KB-3-1 tox inactive, HT1080 IDH1KD tx inactive, IL1B secr inh inconclusive and KB-V1 cytotox inconclusive.
Cc1cc(C)c(NC(=O)CNC(=O)CN(C)Cc2ccc(Br)s2)c(C)c1 was read as HT1080-NT tox inactive, KB-3-1 tox inactive, HT1080 IDH1KD tx inactive, IL1B secr inh inactive and KB-V1 cytotox 16µM.
For CC(C)Cc1ccc(C(C)C(N)=NCCc2ccccc2)cc1 (stereo not drawn) the results were HT1080-NT tox 16µM, KB-3-1 tox inconclusive, HT1080 IDH1KD tx 18µM, IL1B secr inh -91 and KB-V1 cytotox inconclusive.
For COc1cccc(CC2(CO)CCCN(Cc3cn(C)c4ccccc34)C2)c1 (stereo not drawn) the results were HT1080-NT tox inactive, KB-3-1 tox inactive, HT1080 IDH1KD tx inactive, IL1B secr inh inactive and KB-V1 cytotox inactive.
`O=C(NC1CC1)c1sc2cc(Cl)ccc2c1Cl` gave HT1080-NT tox inactive, KB-3-1 tox inactive, HT1080 IDH1KD tx inactive, IL1B secr inh inactive and KB-V1 cytotox inconclusive.

Compound activity (PubChem)
